# Experimental data published in PubChem BioAssay (NCATS).
# Several values for one entry are separate records, joined by “and”; a condition that tells them apart may be missing. Identical values can stand only once. Records with an inconclusive call do not appear. A call without a number means that no potency is given here. Some structures have more than one record in an assay (separate samples or runs), and their calls can disagree. Activity calls are given as the source filed them. Unless noted, the call rests on the fitted dose curve; in most records, active means well fitted curve in the direction sought with a large enough effect; inconclusive means small, poorly fitted or top-dose-only effect, or another doubt; inactive means no such curve, though single readings can be large; an effect the other way counts as inactive or inconclusive.
# Experiments:
# [1] = qHTS assay to identify small molecule inhibitors of chordoma cells - UCH-2 (AID 1259356); further: series mostly up to about 46 µM
# [2] = P-glycoprotein substrates identified in KB-8-5-11 adenocarcinoma cell line, qHTS therapeutic library screen (AID 1346987); conditions: outcome: dose series up to 44.5 µM unless noted; further: nearly all actives have a fitted effect of over 65% in size; further: potency means the concentration at half of the fitted maximal effect
# Outline: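 Luminescence from CellTiter-Glo, read 5 min after addition, quantified survival of KB-8-5-11 (P-gp-overexpressing) cells exposed to compounds for 72 h. AC50 was derived from concentration-response curves.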
# [3] = Natriuretic polypeptide receptor (hNpr1) antagonism - Pilot counterscreen GloSensor control cell line (AID 1347045; calls by dose curve; further: potency means the concentration at half of the fitted maximal effect)
# Outline: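 Cells were first seeded and incubated overnight at 37C, then loaded with 2% GloSensor substrate for 2 h. Compounds were added for 30 min at room temperature, followed by a baseline read, 50 uM SNP and a final read after 20 min.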
# [4] = P-glycoprotein substrates identified in KB-3-1 adenocarcinoma cell line, qHTS therapeutic library screen (AID 1346986); conditions: outcome: dose series up to 44.5 µM unless noted; further: nearly all actives have a fitted effect of over 60% in size
# Outline: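 In 1536-well format, 500 cells/well received pinned compound titrations and were incubated 72 h, 5% CO2. Viability was read by CellTiter-Glo; cytotoxic if AC50 < 10 uM and efficacy >50%.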
# [5] = Identifying Small Molecule Inhibitors of Pancreatic Cancer Stem Cells (SN12C, Adherent) (AID 1259358);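 further: cell survival measured after 48 h of compound exposure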
# Outline: (§1)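 Endpoint: ATP-based luminescence, 48 h drug exposure. Bortezomib at 9.2 uM final as full-kill control; DMSO vehicle as negative control; activity normalized between vehicle and cell-free wells.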
# [6] = Identifying Small Molecule Inhibitors of Pancreatic Cancer Stem Cells (SN12C, Spheroid) (AID 1259360)
# Outline: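 Viability is scored by CellTiter-Glo luminescence 48 h after dosing, expressed as percent activity against vehicle and no-cell references. Spheroid formats rely on cells cultured 14 days in stem cell media beforehand.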
# [7] = Identifying Small Molecule Inhibitors of Pancreatic Cancer Stem Cells (A278, Adherent) (AID 1259361);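 further: viability read after 48 h compound exposure; nearly all actives have a fitted effect of over 35% in size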
# Outline: as §1
smiles,measurement,setting,value
C[C@H]1c2cccc(O)c2C(O)=C2C(=O)[C@]3(O)C(O)=C(C(N)=O)C(=O)[C@@H](N(C)C)[C@@H]3[C@@H](O)[C@@H]21,outcome,[1],inactive
same,Potency,[2],inactive
same,Potency,[3],inactive
COc1ccc(C2CNC(=O)C2)cc1OC1CCCC1 (stereo not drawn),outcome,[1],inactive
same,Potency,[2],inactive
same,Potency,[3],inactive
Cc1ccccc1N1C(=O)c2cc(S(N)(=O)=O)c(Cl)cc2NC1C (stereo not drawn),outcome,[1],inactive
same,Potency,[2],inactive
same,Potency,[3],inactive
Clc1ccc2c(c1)C(N1CCNCC1)=Nc1ccccc1O2,outcome,[1],inactive
same,Potency,[2],inactive and 20.6 µM (active)
CC(C)C(=O)Nc1ccc([N+](=O)[O-])c(C(F)(F)F)c1,outcome,[1],inactive
same,Potency,[2],inactive
CCC1(C)CC(=O)NC1=O (stereo not drawn),outcome,[1],inactive
same,Potency,[2],inactive
same,Potency,[3],inactive
CC[N+](CC)(CC)CCOc1cccc(OCC[N+](CC)(CC)CC)c1OCC[N+](CC)(CC)CC,outcome,[1],inactive
same,Potency,[2],inactive
Nc1nc2c(ncn2COC(CO)CO)c(=O)[nH]1,outcome,[1],inactive
same,Potency,[2],inactive and 16.6 µM (active)
same,Potency,[3],inactive
NC(=O)NO,outcome,[1],inactive
same,Potency,[2],inactive and 1.66 µM (active)
same,Potency,[3],inactive
CCC1(c2ccccc2)C(=O)NCNC1=O,outcome,[1],inactive
same,Potency,[2],inactive
same,Potency,[3],inactive
CN(C)CCC=C1c2ccccc2C=Cc2ccccc21,outcome,[1],inactive
same,Potency,[2],inactive
same,Potency,[3],inactive
CCOC(=O)c1ncn2c1CN(C)C(=O)c1cc(F)ccc1-2,outcome,[1],inactive
same,Potency,[2],inactive
same,Potency,[3],inactive
CC(C)Cc1ccc(C(C)C(=O)O)cc1 (stereo not drawn),outcome,[1],inactive
same,Potency,[2],inactive
same,Potency,[3],inactive
COc1nc(C)nc(Cl)c1NC1=NCCN1,outcome,[1],inactive
same,Potency,[3],inactive
CN(C)c1nc(N(C)C)nc(N(C)C)n1,outcome,[1],inactive
same,Potency,[2],inactive
same,Potency,[3],inactive
Cc1cc(C(C)(C)C)c(O)c(C)c1CC1=NCCN1,outcome,[1],inactive
same,Potency,[2],inactive
same,Potency,[3],inactive
NCCS(=O)(=O)O,outcome,[1],inactive
same,Potency,[2],inactive
same,Potency,[3],inactive
COc1ccccc1OCCNCC(O)COc1cccc2[nH]c3ccccc3c12 (stereo not drawn),outcome,[1],inactive
same,Potency,[2],inactive
same,Potency,[3],inactive
Cn1c(=O)c2[nH]cnc2n(C)c1=O,outcome,[1],inactive
same,Potency,[2],inactive
same,Potency,[3],inactive
O=C(C1CCCCC1)N1CC(=O)N2CCc3ccccc3C2C1 (stereo not drawn),outcome,[1],inactive
same,Potency,[2],inactive
same,Potency,[3],inactive
NC(CO)C(=O)NNCc1ccc(O)c(O)c1O (stereo not drawn),outcome,[1],inactive
same,Potency,[2],inactive
same,Potency,[3],inactive
O=C1Cc2cc(CCN3CCN(c4nsc5ccccc45)CC3)c(Cl)cc2N1,outcome,[1],inactive
same,Potency,[2],inactive
Cc1cc(C(C)(C)C)cc(C)c1CC1=NCCN1,outcome,[1],inactive
same,Potency,[2],inactive
same,Potency,[3],inactive
CN1C(C(=O)Nc2ccccn2)=C(O)c2ccccc2S1(=O)=O,outcome,[1],inactive
same,Potency,[2],inactive
same,Potency,[3],inactive
CCOC(=O)Nc1ccc(NCc2ccc(F)cc2)nc1N,outcome,[1],inactive
same,Potency,[2],inactive
COc1ccccc1OCC(O)CN1CCN(CC(=O)Nc2c(C)cccc2C)CC1 (stereo not drawn),outcome,[1],inactive
same,Potency,[2],inactive
same,Potency,[3],inactive
C[C@](N)(Cc1ccc(O)c(O)c1)C(=O)O,outcome,[1],inactive
same,Potency,[2],inactive
same,Potency,[3],inactive
NS(=O)(=O)c1cc2c(cc1Cl)NCNS2(=O)=O,outcome,[1],inactive
same,Potency,[2],inactive
same,Potency,[3],inactive
CN(C)CCCN1c2ccccc2CCc2ccc(Cl)cc21,outcome,[1],inactive
same,Potency,[2],20.9 µM (active)
CN1CCC(=C2c3ccccc3C=Cc3ccccc32)CC1,outcome,[1],inactive
same,Potency,[3],inactive
O=c1[nH]cc(F)c(=O)[nH]1,outcome,[1],inactive
same,Potency,[3],inactive
Fc1ccc([C@@H]2CCNC[C@H]2COc2ccc3c(c2)OCO3)cc1,Potency,[3],inactive
Cc1ccc(C(=O)Nc2ccc(S(=O)(=O)O)c3cc(S(=O)(=O)O)cc(S(=O)(=O)O)c23)cc1NC(=O)c1cccc(NC(=O)Nc2cccc(C(=O)Nc3cc(C(=O)Nc4ccc(S(=O)(=O)O)c5cc(S(=O)(=O)O)cc(S(=O)(=O)O)c45)ccc3C)c2)c1,outcome,[1],inactive
same,Potency,[3],inactive
COc1ccccc1N1CCN(CC(O)COc2cccc3ccccc23)CC1 (stereo not drawn),outcome,[1],inactive
same,Potency,[3],inactive
CC(COc1ccccc1)N(CCCl)Cc1ccccc1 (stereo not drawn),outcome,[1],inactive
same,Potency,[3],inactive
O=C(CCCN1CCC(O)(c2ccc(Cl)cc2)CC1)c1ccc(F)cc1,outcome,[1],inactive
same,Potency,[3],inactive
NC12CC3CC(CC(C3)C1)C2,outcome,[1],inactive
same,Potency,[3],inactive
CN1CCN(C2=Nc3cc(Cl)ccc3Nc3ccccc32)CC1,outcome,[1],inactive
same,Potency,[3],inactive
CCOC(=O)C(C)(C)Oc1ccc(Cl)cc1,outcome,[1],inactive
same,Potency,[3],inactive
CC[C@@]1(O)C(=O)OCc2c1cc1n(c2=O)Cc2cc3c(CN(C)C)c(O)ccc3nc2-1,Potency,[2],5.9 µM (active) and 8.2 µM (active)
O=c1c(-c2ccc(O)cc2)coc2cc(O)cc(O)c12,outcome,[4],inactive
same,Potency,[3],inactive
Cn1cnc2c1c(=O)[nH]c(=O)n2C,outcome,[1],inactive
same,Potency,[3],inactive
CC(C)NCC(O)COc1ccc(CCOCC2CC2)cc1 (stereo not drawn),outcome,[1],inactive
same,Potency,[3],inactive
CN(C)C(=O)C(CCN1CCC(O)(c2ccc(Cl)cc2)CC1)(c1ccccc1)c1ccccc1,outcome,[1],inactive
same,Potency,[3],26.1 µM (active)
CCc1cccc2c3c([nH]c12)C(CC)(CC(=O)O)OCC3 (stereo not drawn),outcome,[1],inactive
same,Potency,[3],inactive
O=C1c2c(O)ccc(O)c2C(=O)c2c(NCCNCCO)ccc(NCCNCCO)c21,Potency,[2],5.26 µM (active)
same,Potency,[3],10.4 µM (active)
COc1cc2nc(N3CCN(C(=O)c4ccco4)CC3)nc(N)c2cc1OC,Potency,[3],inactive
NC(=O)OCC(COC(N)=O)c1ccccc1,outcome,[1],inactive
same,Potency,[3],inactive
O=C(Nc1ccc([N+](=O)[O-])cc1Cl)c1cc(Cl)ccc1O,Potency,[3],0.464 µM (active)
CNCCCC12CCC(c3ccccc31)c1ccccc12,outcome,[1],inactive
same,Potency,[3],inactive
CCN1CCCC1CNC(=O)c1cc(S(=O)(=O)CC)c(N)cc1OC (stereo not drawn),Potency,[2],inactive
same,Potency,[3],inactive
OCCN(CCO)c1nc(N2CCCCC2)c2nc(N(CCO)CCO)nc(N3CCCCC3)c2n1,outcome,[1],inactive
same,Potency,[3],inactive
CC12CC3CC(C)(C1)CC(N)(C3)C2,outcome,[1],inactive
same,Potency,[3],inactive
COc1ccc2[nH]cc(CCNC(C)=O)c2c1,outcome,[1],inactive
same,Potency,[3],inactive
COc1ccc2c(c1)c(CC(=O)O)c(C)n2C(=O)c1ccc(Cl)cc1,Potency,[3],inactive
COc1cc2c(c(OC)c1OC)-c1ccc(OC)c(=O)cc1[C@@H](NC(C)=O)CC2,outcome,[1],inactive
same,Potency,[3],inactive
Nc1ccn([C@H]2CC[C@@H](CO)O2)c(=O)n1,outcome,[4],inactive
same,Potency,[3],inactive
CN1CCN2c3ccccc3Cc3ccccc3C2C1 (stereo not drawn),outcome,[1],inactive
same,Potency,[3],inactive
CCCNCC(O)COc1ccccc1C(=O)CCc1ccccc1 (stereo not drawn),outcome,[1],inactive
same,Potency,[3],inactive
NCCCCCC(=O)O,outcome,[1],inactive
same,Potency,[3],inactive
CN1C2CCC1CC(OC(=O)C(CO)c1ccccc1)C2 (stereo not drawn),Potency,[3],inactive
COc1ccc(CCN(C)CCCC(C#N)(c2ccc(OC)c(OC)c2)C(C)C)cc1OC (stereo not drawn),Potency,[5],inactive
same,outcome,[6],inactive
same,IC50 (viability decrease),[7],inactive
CC(CCc1ccc(O)cc1)NCCc1ccc(O)c(O)c1 (stereo not drawn),outcome,[1],inactive
same,Potency,[3],inactive
